# Source: PubChem BioAssay (University of Kansas High Throughput Screening Laboratory)
# mHTT-CaM PPI inh: mutant huntingtin-calmodulin interaction inhibitors – biochemical, AlphaScreen, primary screen; actives 3.6% (n = 190,000); AlphaScreen His-mHTT/GST-CaM binding, luminescence; inhibition, % at 15 µM;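 further: 0% = both proteins with DMSO and 100% = one protein alone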
# Pf apPOL inh: Pf-apPOL inhibitors, biochemical, fluorescence; actives 0.25% (n = 210,000); Recombinant Pf-apPOL, molecular beacon fluorescence, 1.5 h; AID 1794808, 2022; inhibition, % at 10 µM
# * hit, by the source's call; i = inactive; x = not tested or not shown; + = active, no number. An excerpt weighted towards active compounds, which were near 3.5% of everything screened. No stated cut-off is given here; in the data, active means inhibition above about 50%; inactive means the rest.
SMILES,mHTT-CaM PPI inh,Pf apPOL inh
Cc1ccccc1NC(=O)N1CCC(N2CCN(Cc3ccccc3)C2=O)CC1,0.4,-3.4
CCCNC(=O)c1ccccc1NC(=O)Nc1ccc(Cl)cc1,-4.7,30.4
Cc1ccnc(NC(c2ccc(N(C)C)cc2)c2ccc3cccnc3c2O)c1 (configuration not stated),100.0*,-20.5
NNc1ncc(Cl)cc1Cl,99.8*,-30.5
COCCNC(=O)C1CCN(Cc2cc3ccccc3n2Cc2cccc(C)c2)CC1,60.4*,5.1
O=C(NC(C(Cl)(Cl)Cl)S(=O)(=O)c1ccccc1)c1ccccc1Cl (configuration not stated),6.0,-4.0
COc1ccccc1C(=O)N1CCc2c(c(C(=O)NCc3ccc(Cl)cc3)nn2C)C1,80.0*,4.1
CCCn1ncc(N2CCC(C(=O)Nc3ccc(C)cc3)CC2)cc1=O,-0.3,-3.9
CCOc1ccccc1CNC(=O)C1CCN(c2nccc(C)n2)CC1,-14.3,-0.1
Cc1ccccc1NCN1C(=O)c2ccccc2C1=O,12.0,-0.7
Cc1ccc(-n2c(SCC(=O)NCc3ccc(F)cc3)nc3c(c2=O)SCC3)cc1,-13.0,-0.8
NC(=O)Cc1nc2ccccc2[nH]1,-5.2,96.7*
Cc1nn(CCCC(=O)Nc2cc(Oc3ccc(F)cc3F)cc([N+](=O)[O-])c2)c(C)c1[N+](=O)[O-],80.0*,-4.9
Cc1ccc2c(c1)/C(=c1\sc3nc4ccccc4n3c1=O)C(=O)N2,0.0,54.9*
O=C(c1ccc(F)c(F)c1)N1CCCN(Cc2nc3ccc(Cl)cc3o2)CC1,60.1*,-7.2
COC(=O)C1C2C=CC3(CN(c4cccc(C)c4)C(=O)C13)O2 (configuration not stated),65.6*,-3.0
CCSc1ccc(Cc2nnc(NC(=O)c3ccc(S(=O)(=O)N(C)C)cc3)o2)cc1,61.3*,-253.1
CCOc1ccccc1C(=O)N1CCN(c2ccc(Cl)cc2)CC1,17.4,0.8
CCC(CC)C(=O)N1CCc2c(c(C(=O)NCc3ccc(F)cc3)nn2C)C1,58.0*,-8.5
O=C(c1ccccc1Cl)N1CCC(COc2ccccc2C(=O)N2CCOCC2)CC1,4.5,0.7
COc1ccccc1NC(=O)c1cc(S(=O)(=O)N(C)Cc2ccccc2)ccc1F,1.0,-2.7
Cc1nc(C)n(CC(=O)Nc2ccc(F)cc2)c(=O)c1C,-11.3,-1.1
COc1cc(C(Nc2cc(C)ccn2)c2ccc3cccnc3c2O)ccc1O (configuration not stated),100.0*,1.5
O=C(NCCc1csc(C2CCN(C(=O)c3cccs3)CC2)n1)C1CC1,9.7,-3.6
COc1ccc2[nH]cc(CCN3CC(C(=O)Nc4ccc(C)c(Cl)c4)CC3=O)c2c1 (configuration not stated),74.6*,4.7
SMILES,mHTT-CaM PPI inh,Pf apPOL inh
CC(C(=O)N(C)C)N(C#N)c1nc(Cl)nc(N(C)C)n1 (configuration not stated),-1.0,-1.9
COc1ccc2oc(=Nc3ccc(Oc4ccccc4)cc3)c(C(N)=O)cc2c1,22.0,-8.4
O=C(CSc1nc2[nH]ncc2c(=O)n1-c1ccccc1)Nc1ccc(C(F)(F)F)cc1,37.0,-4.7
COc1ccccc1-c1cn[nH]c1-c1ccc(OCC=C(C)C)cc1O,67.7*,-3.4
O=C(CN1c2ccccc2Sc2ccccc21)NN=Cc1ccco1,x,61.8*
O=C(Nc1nc2c(s1)CN(C(=O)C1(c3ccccc3)CCOCC1)CC2)c1cnccn1,25.9,18.4
COCCNc1nc(SCc2ccccc2Cl)nc2ccccc12,58.0*,-3.7
N#Cc1c(NC(=O)c2cc3ncc(Br)cn3n2)sc2c1CCCC2,-5.3,-0.8
O=c1cc(-c2ccccc2Cl)oc2ccc([N+](=O)[O-])c(O)c12,5.1,-5.0
Cc1n[nH]c(C)c1CCC(=O)Nc1ccc2c(c1)Cc1ccccc1-2,3.2,-8.7
COC(=O)[C@H](CO)N1C(=O)[C@@H]2[C@H](C1=O)[C@@H]1C=C[C@H]2C1,6.5,0.1
CCCC1CCC2(CCCN2CCOC(=O)Nc2ccc(Br)cc2)CC1 (configuration not stated),95.9*,-9.7
Cc1ccc(C2CN(C(=O)c3ccc(Cl)cc3)CC2C(=O)NCC(C)C)cc1 (configuration not stated),3.0,-5.0
O=C(O)c1cccc2c1NC(c1ccc(Cl)cc1Cl)C1CC=CC21 (configuration not stated),56.0*,5.9
COc1ccc(C(=O)N2CCc3c(c(C(=O)NCc4ccccc4)nn3C)C2)cc1,55.8*,-10.4
COC(=O)Nc1nc(CC(=O)Nc2nc3c(s2)CCCC3)cs1,-2.9,-9.8
O=[N+]([O-])c1ccc(Sc2cccc3cccnc23)c2ncccc12,4.0,-8.2
O=C(NCc1cc(-c2ccc3c(c2)OCO3)on1)c1cccs1,0.0,-3.4
O=C(CCn1ccc(=O)[nH]c1=O)N1CCCC(c2nnc(-c3ccc4c(c3)OCO4)o2)C1 (configuration not stated),2.5,-6.8
COc1ccc(C(=O)Nc2nc3n(n2)C(c2ccccc2)C=C(c2ccccc2)N3)cc1 (configuration not stated),61.0*,0.1
CCCCN1C(=O)C(C)(C(=O)Nc2cc(C)cc(C)c2)Oc2cccnc21 (configuration not stated),-33.2,-4.9
CCCn1c(C(=O)N(C)Cc2ccccc2)cc2sc(Br)cc21,14.3,-3.8
Cc1ccc(NC(=O)NC2CCN(c3ccccc3)C2=O)cc1 (configuration not stated),-2.8,-0.5
C#CCOC(=O)Nc1cc(-c2ccccc2)nn1-c1cccc(F)c1,14.3,0.9
Cc1cc(OCC(=O)Nc2ncn[nH]2)cc(C)c1Cl,17.0,1.5
SMILES,mHTT-CaM PPI inh,Pf apPOL inh
CCCc1ccc(Oc2c(C(F)(F)F)oc3c(C)c(OCC)ccc3c2=O)cc1,-3.2,-4.6
O=C(NCc1ccccn1)C1Cc2ccccc2N2CCN(c3ccccc3)CC12 (configuration not stated),37.5,-11.5
COC(=O)C(C)Oc1cc(C)cc2oc(=O)cc(-c3ccccc3)c12 (configuration not stated),-7.2,-3.6
COc1ccc2oc(=Nc3ccc(C#N)cc3)c(C(=O)NC(C)=O)cc2c1,4.0,-2.3
COc1ccccc1CNC(=O)CCc1nc2ccccc2n(Cc2ccc(C)cc2)c1=O,-6.0,-11.0
COc1ccc(CNc2nc(-c3ccccc3)nnc2C)cc1,55.8*,-5.1
COc1ccc(-c2ccc(/C=C/c3cc(C(F)(F)F)[nH]c(=O)n3)o2)cc1Cl,99.0*,7.2
Cc1ccc(N2NC(=O)/C(=C\c3ccc(Br)cc3)C2=O)cc1C,4.0,28.2
CN(CCc1ccccc1)c1cc2c(c3c1ccn3C)C1CCC2O1 (configuration not stated),99.3*,-1.7
CCC1=NN(C(=O)c2cccc(Br)c2)C(O)(C(F)(F)F)C1 (configuration not stated),4.0,0.9
COc1cccc(C2CC(=O)Nc3cc(C)c(C)cc32)c1OC (configuration not stated),100.1*,-17.1
O=C(N1CCN(c2cccc(Cl)c2)CC1)C1(S(=O)(=O)c2ccc(Cl)cc2)CC1,13.0,-5.0
O=C(CSc1cn(Cc2ccc(F)cc2)c2ccccc12)N1CCCCC1,31.0,2.7
O=C(CC(=O)c1ccc([N+](=O)[O-])cc1)Nc1ccc2c(c1)OCO2,50.7*,-3.7
O=C1OCCN1C(=O)[C@H]1[C@H](c2ccccc2)C(c2ccc(F)cc2)=NN1c1ccc(Br)cc1,30.7,-0.8
O=C(c1cn(-c2cccc(Cl)c2)nn1)N1CCCC1,-2.7,1.4
COc1ccc(N2CCN3c4ccccc4CC(C(=O)N4CCOCC4)C3C2)cc1 (configuration not stated),56.2*,-2.0
